{
  "source": "PubChem BioAssay (NCI)",
  "note": "Several values for one entry are separate records, joined by “and”; a condition that tells them apart may be missing. Equal entries are not always repeated. Compounds without any hit were thinned out: in the full panel of roughly 83,000, 20% have a hit.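 Activity criterion: percent growth below 10, measured after cells in 96-well plates were exposed to a single compound concentration for 48 hours.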 Values without a mark were called inactive. Activity calls are given as the source filed them.",
  "data": [
    {"system": "MDA-MB-468 breast", "assay": "NCI-60 one-dose screen, 48 h (100 = growth as untreated, 0 = no growth, -100 = all killed)", "conditions": "10 µM unless noted", "values": [
      {"smiles": "N[C@H]1CCC[C@@H]1NCCCCN1C(=O)c2cccc3cccc(c23)C1=O", "growth": "50.4%"},
      {"smiles": "Cc1ccccc1-c1cc(Cc2ccc(F)cc2)c(=O)[nH]n1", "growth": "109%"},
      {"smiles": "Nc1nc(Cl)nc2c1ncn2C1O[C@H](CO)[C@@H](O)[C@@H]1F", "note": "(stereo not given in full)", "growth": "5.22% (active)"},
      {"smiles": "O=C1/C(=C/c2ccc(F)cc2)CN(Cc2cn(CCNc3ccnc4cc(Cl)ccc34)nn2)C/C1=C\\c1ccc(F)cc1", "growth": "-64.2% (active)"},
      {"smiles": "Clc1ccc2[nH]cc(-c3nn4cc(-c5cccnc5)nc4s3)c2c1", "growth": "98.1%"},
      {"smiles": "CC(C)C(=O)Nc1nc2c(s1)CCCc1ccn(S(=O)(=O)c3ccccc3)c1-2", "growth": "95.3%"},
      {"smiles": "CCCCCCCCCCCC(=O)NCCC[N+](C)(C)CC(=O)[O-]", "growth": "86.9%"},
      {"smiles": "CCC1(/C=N/NC(N)=S)NC(=O)NC1=O", "note": "(stereo not given)", "growth": "106%"},
      {"smiles": "O=c1[nH]c(=S)[nH]n1C(=S)n1[nH]c(=S)[nH]c1=O", "growth": "92.5%"},
      {"smiles": "CCCCCCCCCCCC[n+]1ccc2ccccc2c1", "growth": "-30% (active)"},
      {"smiles": "CCCCCCCCCCCCCCCCCCOc1ccccc1CC(=O)OCC[N+]1(C)CCCCC1", "growth": "-10.3% (active)"},
      {"smiles": "O=C(Nc1cc([N+](=O)[O-])c2[nH]c(=O)c3ccccc3c2c1)C(F)(F)F", "growth": "-15.2% (active)"},
      {"smiles": "FC(F)(F)c1cccc(-n2nnc3cnc(Nc4ccc(N5CCCCC5)cc4)nc32)c1", "growth": "68.7%"},
      {"smiles": "Cc1ccc(N)c(S(=O)(=O)O)c1", "growth": "82.6%"},
      {"smiles": "O=C(CNc1nc(-c2cccc([N+](=O)[O-])c2)cs1)Nc1cccc(Cl)c1", "growth": "98%"},
      {"smiles": "Cc1cc(NS(=O)(=O)c2ccc(NC(=O)COc3ccc(-c4cc5ccccc5[nH]4)cc3)cc2)no1", "growth": "-0.467% (active)"},
      {"smiles": "BrCCCc1n(Cc2ccc3ccccc3c2)c2ccccc2[n+]1Cc1ccc2ccccc2c1", "growth": "-68% (active)"},
      {"smiles": "N=c1c2cc(-c3ccccc3)oc2ncn1/N=C/c1ccc(Br)cc1", "growth": "68.3%"},
      {"smiles": "COC(=O)C(C)[C@H]1CC[C@@H]2[C@]1(C)CC=C1[C@]23C=C[C@]2(C[C@@H](OC(C)=O)CC[C@]12C)C(C(=O)OC)C3C(=O)OC", "note": "(stereo not given in full)", "growth": "94.1%"},
      {"smiles": "Cc1nc2c(nnn2-c2ccccc2)c2nc(-c3ccc(Cl)cc3)oc(=O)c12", "growth": "106%"},
      {"smiles": "O=S(=O)(Nc1ccc(F)cc1F)c1ccc(-c2cnc(C3CC3)o2)cc1", "growth": "2.58% (active)"},
      {"smiles": "Brc1cccc(-c2cc(-c3cnc4c(c3)OCCO4)n[nH]2)c1", "growth": "7.76% (active)"},
      {"smiles": "FC(F)(F)c1cn(CCN2CCOCC2)c2ncnc(Cl)c12", "growth": "9.54% (active)"},
      {"smiles": "O=c1c2sc3ncc(Br)cc3c2ncn1-c1cccc(Cl)c1", "growth": "89.8%"},
      {"smiles": "CCOC(=O)Nc1ccc2nc(-c3cscn3)[nH]c2c1", "growth": "-2.03% (active)"},
      {"smiles": "O=C(/C=C/c1ccccc1)c1ccccc1", "growth": "74.8%"},
      {"smiles": "CCOc1ccc(N(C)c2ccc(/C=C/C3=[N+](C)c4ccccc4C3(C)C)cc2)cc1", "growth": "6.26% (active)"},
      {"smiles": "COC(=O)c1ccc2c(c1)n(Cc1ccc3ccccc3c1)c[n+]2Cc1ccc2ccccc2c1", "growth": "-19% (active)"},
      {"smiles": "O=c1[nH]c(=O)n(C2C[C@@H](O)[C@@H](CO)O2)cc1F", "note": "(stereo not given in full)", "growth": "-3.59% (active)"},
      {"smiles": "CCn1cc(C(=O)N/N=C/c2cccc(F)c2)c(=O)c2cc(F)c(N3CCNC(C)C3)c(F)c21", "note": "(stereo not given)", "growth": "71.6%"},
      {"smiles": "COC1(CC[C@@H](C)COC2OC(CO)C(O)C(O)C2O)O[C@H]2C[C@H]3[C@@H]4CC=C5C[C@@H](OC6OC(CO)C(OC7OC(C)C(O)C(O)C7O)C(O)C6OC6OC(C)C(O)C(O)C6O)CC[C@]5(C)[C@H]4CC[C@]3(C)[C@H]2[C@@H]1C", "note": "(stereo not given in full)", "growth": "-24% (active)"},
      {"smiles": "O=C(c1ccc2ncc(-c3nc(NC4CC4)ncc3F)n2c1)N1CCOCC1", "growth": "32.8%"},
      {"smiles": "CC(C)Sc1nc(Nc2ccc(S(N)(=O)=O)cc2)c(C#N)c(-c2ccc(F)cc2)n1", "growth": "92.7%"},
      {"smiles": "COc1ccc(-n2c(C(O)c3ccccc3)nn(CN3CCOCC3)c2=S)cc1", "note": "(stereo not given)", "growth": "97.5%"},
      {"smiles": "Cc1noc(C)c1CSc1nc2ccccc2n1-c1ccccc1", "growth": "108%"},
      {"smiles": "O=C1/C(=C/c2c[nH]c(=O)[nH]c2=O)SC(=S)N1Cc1ccccc1", "growth": "109%"},
      {"smiles": "Cc1nc(Nc2ncc(C(=O)Nc3c(C)cccc3Cl)s2)cc(N2CCN(CCO)CC2)n1", "growth": "-4.35% (active) and -2.22% (active)"},
      {"smiles": "Cc1cc(-c2ccc(Cl)cc2)n(Cc2nnc(SCC(=O)Nc3ccc(S(N)(=O)=O)cc3)n2-c2ccc([N+](=O)[O-])cc2)n1", "growth": "78.6%"},
      {"smiles": "NS(=O)(=O)c1ccc(N2N=C(c3ccc(Br)cc3)CC2c2cn(-c3ccccc3)nc2-c2ccc(Cl)cc2)cc1", "note": "(stereo not given)", "growth": "112%"},
      {"smiles": "c1coc2occoc=2o1", "growth": "98.6%"}
    ]}
  ]
}
